Measurements: the supplement of paper PMC10849652
Targets with a hit are over-represented here; the source holds about 7,900 in all. About 0.6% of all pairs of compound and target were hits.

Compound: c1cn2cc(-c3ccc4cn[nH]c4c3)nc(Nc3ccc(N4CCOCC4)cc3)c2n1 [entospletinib]
Assay: log2 fold change, soluble protein after heating vs DMSO (PISA); higher = thermal stabilisation; K562 cells, 10 uM, 30 min; active = over 0.2 and 3.5 SD of the protein, either way, in both replicates (recomputed)
In short: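 K562 cells (2×10^6 cells/mL) were treated with 10 μM compound for 30 min, and aliquots were heated for 3 min over 48°C-58°C. Pooled aliquots were extracted in PBS with 0.5% NP-40 at 4°C, and the supernatant after 21,000xg for 90 min was measured by TMTpro 16plex LC-MS/MS with channel sums equalised. Reported thermal stability, relative to control samples and from duplicates, is a log2 fold change.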

Chain of UniProt Q13362 (Q13362 whole entry, looked up): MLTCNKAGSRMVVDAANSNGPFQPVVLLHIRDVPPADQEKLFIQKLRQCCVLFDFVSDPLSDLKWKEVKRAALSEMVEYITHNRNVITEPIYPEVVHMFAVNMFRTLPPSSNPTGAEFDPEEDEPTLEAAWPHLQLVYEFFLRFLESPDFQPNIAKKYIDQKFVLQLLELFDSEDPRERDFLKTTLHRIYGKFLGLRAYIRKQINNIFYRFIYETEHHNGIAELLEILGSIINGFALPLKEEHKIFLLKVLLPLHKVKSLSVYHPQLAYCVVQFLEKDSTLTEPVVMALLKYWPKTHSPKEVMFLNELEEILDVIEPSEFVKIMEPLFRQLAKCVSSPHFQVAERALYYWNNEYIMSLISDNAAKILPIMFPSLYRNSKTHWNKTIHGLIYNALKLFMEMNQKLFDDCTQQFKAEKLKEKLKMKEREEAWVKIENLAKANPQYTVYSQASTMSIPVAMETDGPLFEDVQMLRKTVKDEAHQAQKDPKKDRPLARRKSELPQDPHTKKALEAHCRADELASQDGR
Chain of UniProt O15305 (O15305 whole entry, looked up): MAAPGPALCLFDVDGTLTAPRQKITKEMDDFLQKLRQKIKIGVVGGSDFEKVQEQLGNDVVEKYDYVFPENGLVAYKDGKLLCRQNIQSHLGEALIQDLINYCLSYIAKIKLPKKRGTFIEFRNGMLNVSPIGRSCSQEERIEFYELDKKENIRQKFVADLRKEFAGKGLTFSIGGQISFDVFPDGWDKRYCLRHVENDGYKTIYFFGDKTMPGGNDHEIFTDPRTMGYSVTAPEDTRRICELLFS
Chain of UniProt Q9Y244 (Q9Y244 whole entry, looked up): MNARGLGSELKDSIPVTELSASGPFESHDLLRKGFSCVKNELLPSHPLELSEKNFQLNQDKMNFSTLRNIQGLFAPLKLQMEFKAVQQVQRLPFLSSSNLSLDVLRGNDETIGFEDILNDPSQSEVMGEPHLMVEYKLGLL
Chain of UniProt Q86T03 (Q86T03 whole entry, looked up): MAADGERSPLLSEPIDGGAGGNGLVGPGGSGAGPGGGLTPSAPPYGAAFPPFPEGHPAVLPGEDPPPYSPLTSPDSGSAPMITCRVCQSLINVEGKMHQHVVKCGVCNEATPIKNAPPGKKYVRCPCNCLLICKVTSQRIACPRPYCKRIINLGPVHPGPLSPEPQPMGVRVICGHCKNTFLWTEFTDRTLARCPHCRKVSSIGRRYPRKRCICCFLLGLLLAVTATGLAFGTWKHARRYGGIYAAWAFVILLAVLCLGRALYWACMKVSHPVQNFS
Chain of UniProt O00231 (O00231 whole entry, looked up): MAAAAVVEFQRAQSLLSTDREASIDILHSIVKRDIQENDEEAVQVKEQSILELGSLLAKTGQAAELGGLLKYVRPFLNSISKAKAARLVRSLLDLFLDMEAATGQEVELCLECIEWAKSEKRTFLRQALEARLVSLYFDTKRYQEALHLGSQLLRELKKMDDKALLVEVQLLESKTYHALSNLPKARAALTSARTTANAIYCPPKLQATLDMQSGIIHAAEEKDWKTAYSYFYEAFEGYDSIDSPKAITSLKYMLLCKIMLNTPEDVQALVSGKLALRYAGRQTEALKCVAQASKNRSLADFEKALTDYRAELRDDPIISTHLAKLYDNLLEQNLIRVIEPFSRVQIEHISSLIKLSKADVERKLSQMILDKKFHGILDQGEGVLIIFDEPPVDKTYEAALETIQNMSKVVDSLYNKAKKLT
Chain of UniProt Q9H3S7 (Q9H3S7 whole entry, looked up): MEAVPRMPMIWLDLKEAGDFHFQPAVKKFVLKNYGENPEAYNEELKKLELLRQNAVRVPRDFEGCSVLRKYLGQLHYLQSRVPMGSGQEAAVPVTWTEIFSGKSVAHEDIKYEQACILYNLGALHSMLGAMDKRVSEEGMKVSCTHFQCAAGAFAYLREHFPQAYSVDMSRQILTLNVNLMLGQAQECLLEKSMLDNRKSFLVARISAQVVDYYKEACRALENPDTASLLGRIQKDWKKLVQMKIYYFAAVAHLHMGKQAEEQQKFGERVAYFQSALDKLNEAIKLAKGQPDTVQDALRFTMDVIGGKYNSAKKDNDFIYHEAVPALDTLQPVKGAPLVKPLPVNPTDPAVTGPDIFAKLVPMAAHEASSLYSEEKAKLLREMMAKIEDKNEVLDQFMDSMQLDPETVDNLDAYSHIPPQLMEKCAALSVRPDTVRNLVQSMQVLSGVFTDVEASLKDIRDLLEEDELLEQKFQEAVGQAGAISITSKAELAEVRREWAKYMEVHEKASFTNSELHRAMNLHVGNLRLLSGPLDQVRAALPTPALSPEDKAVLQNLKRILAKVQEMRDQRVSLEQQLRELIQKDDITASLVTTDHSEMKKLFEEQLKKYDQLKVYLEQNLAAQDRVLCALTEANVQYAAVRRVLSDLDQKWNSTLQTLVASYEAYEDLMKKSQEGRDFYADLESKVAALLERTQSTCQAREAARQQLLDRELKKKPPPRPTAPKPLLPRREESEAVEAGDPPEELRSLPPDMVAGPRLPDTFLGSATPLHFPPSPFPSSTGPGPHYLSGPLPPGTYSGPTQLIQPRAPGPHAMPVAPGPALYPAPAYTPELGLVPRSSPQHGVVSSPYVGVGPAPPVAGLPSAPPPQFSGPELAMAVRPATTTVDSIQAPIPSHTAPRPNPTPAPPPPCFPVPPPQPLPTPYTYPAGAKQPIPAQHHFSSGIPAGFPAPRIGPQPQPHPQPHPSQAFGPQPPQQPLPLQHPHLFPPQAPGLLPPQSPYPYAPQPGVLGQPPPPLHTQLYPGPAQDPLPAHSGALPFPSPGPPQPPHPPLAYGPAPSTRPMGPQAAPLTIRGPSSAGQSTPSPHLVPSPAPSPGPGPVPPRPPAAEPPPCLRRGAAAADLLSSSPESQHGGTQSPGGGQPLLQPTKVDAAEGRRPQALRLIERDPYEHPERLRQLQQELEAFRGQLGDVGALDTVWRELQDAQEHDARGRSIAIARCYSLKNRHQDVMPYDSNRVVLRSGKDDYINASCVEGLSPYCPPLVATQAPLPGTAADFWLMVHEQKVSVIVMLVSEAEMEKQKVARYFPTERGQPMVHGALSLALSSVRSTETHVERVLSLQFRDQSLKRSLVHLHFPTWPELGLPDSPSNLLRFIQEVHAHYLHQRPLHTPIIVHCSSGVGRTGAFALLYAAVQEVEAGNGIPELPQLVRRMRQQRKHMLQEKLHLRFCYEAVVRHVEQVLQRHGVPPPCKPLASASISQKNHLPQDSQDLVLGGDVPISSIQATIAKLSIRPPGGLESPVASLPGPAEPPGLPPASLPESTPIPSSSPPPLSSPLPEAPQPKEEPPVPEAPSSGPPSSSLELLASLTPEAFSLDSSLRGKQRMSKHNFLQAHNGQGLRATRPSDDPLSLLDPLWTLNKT
Chain of UniProt P14618 (P14618 whole entry, looked up): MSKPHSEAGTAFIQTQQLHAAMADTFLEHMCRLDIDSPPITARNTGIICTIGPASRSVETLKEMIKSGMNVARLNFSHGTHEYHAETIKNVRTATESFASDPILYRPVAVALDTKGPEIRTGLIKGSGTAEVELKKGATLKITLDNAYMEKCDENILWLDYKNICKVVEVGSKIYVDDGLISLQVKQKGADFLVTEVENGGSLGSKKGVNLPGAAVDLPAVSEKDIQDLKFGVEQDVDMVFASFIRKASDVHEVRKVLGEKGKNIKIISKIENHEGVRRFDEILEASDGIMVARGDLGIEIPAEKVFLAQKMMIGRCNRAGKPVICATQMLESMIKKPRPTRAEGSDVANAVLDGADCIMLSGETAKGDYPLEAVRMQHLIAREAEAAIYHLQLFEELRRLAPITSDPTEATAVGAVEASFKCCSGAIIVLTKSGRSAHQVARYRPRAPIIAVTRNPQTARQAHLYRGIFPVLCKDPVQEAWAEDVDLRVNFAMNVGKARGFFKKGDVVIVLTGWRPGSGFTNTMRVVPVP
Chain of UniProt P49642 (P49642 whole entry, looked up): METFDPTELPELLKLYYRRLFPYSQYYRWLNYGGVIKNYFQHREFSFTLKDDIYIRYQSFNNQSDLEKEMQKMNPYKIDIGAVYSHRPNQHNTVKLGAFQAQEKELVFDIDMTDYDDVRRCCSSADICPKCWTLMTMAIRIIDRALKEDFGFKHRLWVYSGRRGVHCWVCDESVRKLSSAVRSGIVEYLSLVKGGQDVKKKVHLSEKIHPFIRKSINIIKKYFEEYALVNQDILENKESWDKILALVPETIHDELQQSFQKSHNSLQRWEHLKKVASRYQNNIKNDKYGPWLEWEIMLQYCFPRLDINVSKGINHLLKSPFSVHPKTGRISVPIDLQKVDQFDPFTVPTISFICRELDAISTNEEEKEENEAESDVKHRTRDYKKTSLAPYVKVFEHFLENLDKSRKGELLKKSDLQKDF
Chain of UniProt Q9NVM4 (Q9NVM4 whole entry, looked up): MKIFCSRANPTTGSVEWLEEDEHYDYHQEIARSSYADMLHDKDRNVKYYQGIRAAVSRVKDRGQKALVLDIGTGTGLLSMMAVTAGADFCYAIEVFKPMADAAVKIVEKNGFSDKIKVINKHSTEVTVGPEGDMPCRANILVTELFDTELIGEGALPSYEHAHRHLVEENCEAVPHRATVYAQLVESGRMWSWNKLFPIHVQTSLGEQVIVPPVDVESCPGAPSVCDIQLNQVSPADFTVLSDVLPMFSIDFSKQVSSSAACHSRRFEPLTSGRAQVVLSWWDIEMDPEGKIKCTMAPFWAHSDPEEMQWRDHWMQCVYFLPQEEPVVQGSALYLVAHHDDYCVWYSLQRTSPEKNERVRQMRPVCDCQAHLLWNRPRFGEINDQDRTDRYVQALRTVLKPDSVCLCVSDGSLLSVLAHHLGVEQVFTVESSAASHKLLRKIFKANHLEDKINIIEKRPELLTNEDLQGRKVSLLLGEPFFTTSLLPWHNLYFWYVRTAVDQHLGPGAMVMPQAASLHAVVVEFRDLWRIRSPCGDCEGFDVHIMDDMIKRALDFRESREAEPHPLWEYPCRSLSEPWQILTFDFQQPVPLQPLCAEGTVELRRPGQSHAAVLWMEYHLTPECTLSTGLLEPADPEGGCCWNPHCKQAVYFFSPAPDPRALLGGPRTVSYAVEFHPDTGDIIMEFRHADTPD

| Target | log2 fold change |
| --- | --- |
| POLR2B (UniProt P30876) | 0.193 (inactive) |
| POMP (UniProt Q9Y244) | -0.015 (inactive) |
| PRKAG1 isoform 3 (UniProt P54619) | -0.018 (inactive) |
| POLA2 (UniProt Q14181) | -0.047 (inactive) |
| PKM isoform 2 (UniProt P14618) | 0.128 (inactive) |
| PPP1R14A (UniProt Q96A00) | 0 (inactive) |
| PRPF4B (UniProt Q13523) | 0.09 (inactive) |
| PSMD11 (UniProt O00231) | 0.017 (inactive) |
| PGK2 (UniProt P07205) | -0.035 (inactive) |
| PHKA2 (UniProt P46019) | -0.043 (inactive) |
| PPP2R5C isoform 4 (UniProt Q13362) | -0.023 (inactive) |
| PLD3 (UniProt Q8IV08) | -0.01 (inactive) |
| POLR2G (UniProt P62487) | 0.183 (inactive) |
| PSMD12 (UniProt O00232) | 0.032 (inactive) |
| PIP4P1 isoform 2 (UniProt Q86T03) | 0.028 (inactive) |
| QKI (UniProt Q96PU8) | 0.065 (inactive) |
| PRIM1 (UniProt P49642) | 0.062 (inactive) |
| PC (UniProt P11498) | 0.002 (inactive) |
| POLR2E (UniProt P19388) | 0.032 (inactive) |
| PRMT7 (UniProt Q9NVM4) | 0.055 (inactive) |
| POLR2M (UniProt P0CAP2) | -0.059 (inactive) |
| PTPN23 (UniProt Q9H3S7) | -0.031 (inactive) |
| PMM2 (UniProt O15305) | -0.194 (inactive) |
